Results filed as inconclusive are left out. Active and inactive are the calls of the source. Rule for the calls: active = hit-call score of the fitted dose curve at least 0.9, where 1 is the maximum; inconclusive = response in the unintended direction; inactive = score below 0.9.

The nature of the test: CCTE_Deisenroth_AIME_384WELL_CTox_Active: Cytotoxicity Assessment (CTOX) in CCTE's 384-well Estrogen Receptor Transactivation Assay with AIME metabolic competence (metabolism positive), Deisenroth Lab (AID 2284037).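 Note: chemicals first conditioned 2 h by alginate-bound induced rat liver S9 before cells; activity means signal loss indicating cell death.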 As for the experimental part:
CCTE_Deisenroth_AIME_384WELL (AIME metabolism assay) is a cell-based, single-readout assay that uses VM7Luc4E2, a human mammary gland/breast cell line, with measurements taken at 24 hour after chemical dosing in a 384-well plate.CCTE_Deisenroth_AIME_384WELL_CTox_Active is one of four assay components measured or calculated from the CCTE_Deisenroth_AIME_384WELL assay. It is designed to make measurements of a protease substrate, a type of viability indicator, as detected with substrate cleavage to a fluorescent probe in living cells.CCTE_Deisenroth_AIME_384WELL_CTox_Active is a component of the CCTE_Deisenroth_AIME_384WELL assay that measures the effect of retroftting the VM7Luc ERTA assay with the Alginate Immobolization of Metabolic Enzymes (AIME) metabolism method. AIME is optimized to impart phase I hepatic metabolism using phenobarbital/beta-naphthoflavone induced hepatic S9 from male Sprague Dawley rats. Parent chemicals are incubated for 2 hours in the AIME assay prior to transfer to the VM7Luc ERTA assay plate. […] This endpoint evaluates cytotoxicity in metabolism positive mode. Using a type of flourescent probe in VM7Luc cells, loss-of-signal activity can be used to understand loss of viability. This assay endpoint, CCTE_Deisenroth_AIME_384WELL_CTox_Active, was analyzed with bidirectional fitting in the ERTA assay.
The AIME procedure consists of a preparative "pre-stamping" step using a barium chloride/poly-L-lysine (PLL) solution followed by "stamping" the lid in alginate-hepatic S9 (metabolism positive) or alginate-water (metabolism negative) to form microspheres. Once stamping is completed, the AIME lids are placed in duplicate microplates (metabolism positive or negative) containing chemical solutions and incubated for two hours to facilitate metabolic reactions. The conditioned medium, containing parent chemical or metabolites, is then transferred to the cell-based VM7Luc Estrogen Receptor Transactivation Assay (ERTA) for 24 hours. A typical experimental design tests a 10-point concentration series (0.002 - 200 uM) for 8 compounds (96-well format) (Deisenroth 2020) or 32 compounds (384-well format) (Hopperstad 2022) in single technical replicate. AIME assay controls include trans-stilbene (bioactivated control) and ethylparaben (bioinactivated control). ERTA assay plate controls include 17-beta estradiol (positive control) and DMSO (solvent control). Experiments typically comprise a minimum of four experimental replicates (n=4).
As for `CCCCCCCCCCCCCC(=O)O`, the result was inactive.
Same read-out and setting: then `NCCCN1CCOCC1`, with “inactive”; and `OC1OC[C@@H](O)[C@H](O)[C@H]1O` (some centres undefined), with “inactive”; and `CC1(C)[C@@H]2CC[C@@]1(C)[C@H](O)C2`, with “inactive”.
The same measure, in the same setting: then `CN(C)CCCN`, with “inactive”; and `O=C(O)Cc1cccc2ccccc12`, with “inactive”.
On to `O=C[C@@H](O)[C@H](O)[C@H](O)CO`, for which the result was inactive.
`CC1(C)C(=O)N(Br)C(=O)N1Cl`: the molecule was classed as inactive.
The same measure, in the same setting: then `O=C(Cl)c1cccc(C(=O)Cl)c1`, with “inactive”; and `O=C(O)c1ccc([N+](=O)[O-])cc1`, with “inactive”.
Regarding `NCCCCCCN`, the molecule was classed as inactive.
On the same count and under the same terms, in the case of `CC(C)=CCCC(C)CC=O` (centres undefined) it was “inactive”.
For `CCCCCCCCCCCCCOS(=O)(=O)O`, the AC50 is 156 µM (active).
For `CCCC1CCC(=O)O1` (centres undefined), the molecule was called inactive.
As to `OCCOCCOCCOCCO`, the outcome was inactive.
Still for that read-out and setting: then `Cc1ccc(O)c(C(C)(C)C)c1`, with “inactive”.
On the same count and under the same terms, in the case of `CCCCCOC(=O)CCC` it was “inactive”; in that of `NCCNCCN`, “inactive”.
In the case of `CC(=O)OCCOC(C)=O`, the molecule was called inactive.

(Values after PubChem BioAssay (EPA / NIEHS).)
